Measured values reported in PubChem BioAssay (Tox21).
Records with an inconclusive call do not appear. Unmarked numbers belong to inactive results. The source made the active and inactive calls. Calls follow the shape of the dose curve; as a rule, active = well fitted cell-killing curve with a large enough effect in the repeat runs; inconclusive = weak or mixed curves, or effect the other way; inactive = flat fitted curve, though single readings scatter.

Test: qHTS RealTime-Glo MT Cell Viability Assay in HEK293 cells - 32 hour (AID 1224868); also: nearly all actives have a fitted effect of over 50% in size; as to activity change, negative = cytotoxic: top concentration of the series differs between compounds
Details: RealTime-Glo luminescence; series mostly up to 76.8 µM; activity change, negative = cytotoxic: at the top concentration
Description: National Center for Advancing Translational Sciences [NCATS]
NIH Chemical Genomics Center [NCGC]
U.S. Environmental Protection Agency [EPA]
National Institutes of Environmental Health Sciences [NIEHS]
National Toxicology Program [NTP]
U.S. Food and Drug Administration [FDA]
Measure of cell viability is critical in the cell-base assay. Analysis of cell viability is necessary for the characterization of cell responses to cytotoxic drugs and environmental stress. A RealTime-Glo MT Cell Viability Assay to monitor cell viability in real time of continues cell culture during 40 hours of compound treatment was used to screen Tox21 10K library compounds in Hek293 cells. The RealTime-Glo MT Cell Viability Assay is a nonlytic, homogeneous, bioluminescent method to measure cell viability in real time using a simple, plate-based method. The assay involves adding NanoLuc luciferase and a cell-permeant prosubstrate to cells in culture. Viable cells reduce the proprietary prosubstrate to generate a substrate for NanoLuc luciferase. This substrate diffuses from cells into the surrounding culture medium, where it is rapidly used by the NanoLuc Enzyme to produce a luminescent signal. The signal correlates with the number of viable cells, making the assay well suited for cytotoxicity studies.
Tox21 Assay Protocol Summary:
The mixture of Hek293 cell suspension and reagents were dispensed at 600cells/6 ul/well in 1536-well tissue culture treated black solid bottom plates using a Multidrop dispenser. After the assay plates were incubated at a 37 C/5% CO2 incubator for 5 hours, 23 nL of compounds dissolved in DMSO, positive and negative controls was transferred to the assay plate by a pintool work station. The plates were incubated at 37 C for 40 hours. The luminescence intensity were measured at 0h, 8h, 16h, 24h, 32h and 40h time points using ViewLux plate reader during compound treatment.
% is scaled to controls: 0 for no effect and ±100 for the full control effect; potency is read from the fitted curve at half-maximal effect.

Row | SMILES | activity change, negative = cytotoxic | Potency
1 | CCCCCCCCOC(=O)CCCCCCCCC(=O)OCCCCCCCC | 2.2% | 
2 | OCCN1CCN(CCO)CC1 | 4.54% | 
3 | CCN1CC(CCN2CCOCC2)C(c2ccccc2)(c2ccccc2)C1=O (stereo not given) | 20.6% [at 35.3 µM] | 
4 | CCc1cc2cc(OC)c(OC)cc2c(Cc2ccccc2)n1 |  | 16.9 µM (active)
5 | C=CC1CO1 (stereo not given) | 8.81% | 
6 | CC(=O)N(CC(O)CN(C(C)=O)c1c(I)c(C(=O)NCC(O)CO)c(I)c(C(=O)NCC(O)CO)c1I)c1c(I)c(C(=O)NCC(O)CO)c(I)c(C(=O)NCC(O)CO)c1I (stereo not given) | 0.747% [at 35.3 µM] | 
7 | CC/C=C\CCOC(=O)C(C)C | 1.54% | 
8 | C=O | 2.12% | 
9 | OC[C@H]1O[C@@H](O[C@H]2[C@H](O)[C@@H](O)[C@H](O)O[C@@H]2CO)[C@H](O)[C@@H](O)[C@H]1O | -4.03% | 
10 | C[C@]12CCC(=O)C=C1CC[C@@H]1[C@@H]2CC[C@@]2(C)[C@H]1CC[C@]2(O)C(=O)CO | -17.1% [at 35.3 µM] | 
11 | CC1(C)C(=O)N(Cl)C(=O)N1Br | 18% | 
12 | CCCCCOc1ccc(C2SC(=O)NC2=O)cc1OCC (stereo not given) | -9.86% [at 35.3 µM] | 
13 | CCCNC(C)(C)COC(=O)c1ccccc1 | -0.32% [at 35.3 µM] | 
14 | CC1=NN(c2cc(Cl)c(S(=O)(=O)O)cc2Cl)C(=O)C1N=Nc1ccc(S(=O)(=O)O)cc1 (stereo not given) | 0.165% | 
15 | CCN[C@H]1CN(CCCOC)S(=O)(=O)c2sc(S(N)(=O)=O)cc21 | 2.44% [at 35.3 µM] | 
16 | Cc1cc(S(=O)(=O)O)c(N)cc1Cl | 1.71% | 
17 | CC(C)c1ccccc1 | 0.134% | 
18 | Nc1cccc(S(=O)(=O)O)c1 | 6.78% | 
19 | NC1=NCC2c3ccccc3Cc3ccccc3N12 (stereo not given) | -13.4% [at 35.3 µM] | 
20 | CC1CN(c2ccccc2)NC1=O (stereo not given) | -9.49% | 

Row | SMILES | activity change, negative = cytotoxic | Potency
21 | CN1CCC[C@@H]1Cc1c[nH]c2ccc(CCS(=O)(=O)c3ccccc3)cc12 | 0.402% [at 35.3 µM] | 
22 | CC(C)=CCCC(C)CCOC=O (stereo not given) | 11.9% | 
23 | COc1nc(C)nc(NC(=O)NS(=O)(=O)c2ccccc2OCCCl)n1 | 8.63% | 
24 | CCC(=O)Nc1ccc(O)cc1 | 3.52% [at 35.3 µM] | 
25 | NC(=O)NS(=O)(=O)c1ccc(Cl)cc1 | 5.21% [at 35.3 µM] | 
26 | CO[Si](C)(C)OC | 1.91% | 
27 | CC(C)CC(=O)OCc1ccccc1 | 3.79% | 
28 | O=Cc1ccc(F)c(Br)c1 | 5.84% | 
29 | O=[N+]([O-])c1nccn1CO[C@@H](CO)[C@H](O)CO | -2.37% [at 35.3 µM] | 
30 | O=c1[nH]cnc2c1ncn2[C@@H]1O[C@H](CO)[C@@H](O)[C@H]1O | 0.249% [at 35.3 µM] | 
31 | CC1=CC(=O)CC(C)(C)C1=O | -7.68% | 
32 | C=C(C)C(=O)OCCOP(=O)(O)O | 13.1% | 
33 | CC(C)(C)c1cccc(O)c1 | -2.27% | 
34 | O=C(O)c1cccc(Cl)c1Cl | -10.2% | 
35 | CC(=O)OC1C2(C)CCC(C2)C1(C)C (stereo not given) | -1.96% | 
36 | O=C1CCCCCCCCCCC(=O)OCCO1 | -15.7% | 
37 | COc1cc(N)c(Cl)cc1C(=O)NC1CCN(Cc2ccccc2)CC1 |  | 19 µM (active)
38 | CCCC(CCC)(C(=O)OCC)C(=O)OCC | -0.107% [at 35.3 µM] | 
39 | CCCCCCCCCC/C=C/C#N | 3.71% | 
40 | CN1C(=O)CC(c2ccccc2)C1=O (stereo not given) | 0.657% [at 35.3 µM] | 
